Only some compounds are listed: those with a hit (about 19% of all), similar ones and a draw of the others.
KB-3-1 cytotox: qHTS assay for MDR1-selective chemotherapeutics: Primary screen using the parental adenocarcinoma cell KB-3-1; Potency, µM (titrated, usually from 46.1 µM), actives largely listed as cytotoxic; KB-3-1 viability, CellTiter-Glo ATP luminescence, 72 h; 1.4% of 400,000 active; note: nearly all actives have a fitted effect of over 60% in size
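KB-3-1 cells, DMEM (no phenol red) + 10% FBS; compound by pin transfer, 72 h, 37 °C. Readout: CellTiter-Glo luminescence after 10 min. Data normalized, curve-fitted.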
KB-V1 cytotox: qHTS assay for MDR1-selective chemotherapeutics: Primary screen using the drug-selected MDR subline cells KB-V1; KB-V1 MDR cells viability, CellTiter-Glo, 72 h; Potency, µM (highest dose often 46.1 µM), usual class: cytotoxic; 3.4% of 400,000 active; AID 1347076, 2019; note: nearly all actives have a fitted effect of over 60% in size
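KB-V1 cells (P-gp-expressing MDR subline of KB-3-1) in phenol-red-free DMEM with 10% FBS were exposed to library compounds over a concentration series for 72 h at 37 degrees C. Viability read by CellTiter-Glo luminescence; concentration-effect curves fitted after normalization.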
HT1080 IDH1KD tx: qHTS for induction of synthetic lethality in tumor cells producing 2HG: qHTS for the HT-1080-IDH1KD cell line. HT-1080 IDH1 knockdown viability, ATP luminescence, 48 h. Potency, µM (titrated, usually from 46.1 µM), hits mostly cytotoxic. 2% of 360,000 active. AID 686971, 2013
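Knockdown cells (IDH1KD HT-1080) received compounds 2 h after plating at 750 cells/well and were kept 48 h at 37 °C in 5% FBS RPMI. A CellTiter-Glo luminescence read gave % activity for curve fitting.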
HT1080NT lethal: qHTS for induction of synthetic lethality in tumor cells producing 2HG: qHTS for the HT-1080-NT fibrosarcoma cell line; Potency, µM (top dose mostly 46.1 µM), hits mostly cytotoxic; HT-1080-NT fibrosarcoma viability, CellTiter-Glo ATP luminescence, 48 h; 1.6% of 360,000 active;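 note: NT is the 2HG producing partner of a matched IDH1 knockdown line; nearly all actives have a fitted effect of over 55% in size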
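Fibrosarcoma NT cells, 750 per well in 5% FBS RPMI, were exposed to compound for 48 hours. Viability: CellTiter-Glo luminescence.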
TDP1 cell noCPT: qHTS for Inhibitors of human tyrosyl-DNA phosphodiesterase 1 (TDP1): qHTS in cells in absence of CPT; Potency, µM (top dose mostly 46.2 µM), actives largely listed as inhibitors; 15% of 420,000 active; DT40 Tdp1-/- hTDP1 cells, no CPT, ATP luminescence, 48 h; note: nearly all actives have a fitted effect of over 55% in size
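Readout: luminescence from CellTiter-Glo after 30 min in the dark at RT. Cells: DT40 Tdp1-/- with stable hTDP1, 400/well. Exposure: compounds alone, ≥48 hr, 37 °C.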
DT40 TDP1 CPT: qHTS for Inhibitors of human tyrosyl-DNA phosphodiesterase 1 (TDP1): qHTS in cells in presence of CPT; chicken DT40 Tdp1-/-;hTDP1 cells + 20 nM CPT, ATP luminescence, 48 h; Potency, µM (doses to about 46.2 µM), hits mostly inhibitors; 12% of 420,000 active; AID 686979, 2013; note: nearly all actives have a fitted effect of over 55% in size
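Chicken DT40 Tdp1-/- cells stably complemented with human TDP1 were seeded at 400 cells/well in medium containing 20 nM camptothecin, exposed to pin-transferred compounds, and grown at 37 °C for at least 48 hr. Viability was read as ATP luminescence.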
Numbers stand for hits; i = inactive; ? = inconclusive; nt = not tested or not shown; [ ] = another dose, or the depositor's remark. Calls come from the whole dose curve; as a rule, active = well fitted curve in the direction sought with a large enough effect; inconclusive = small, poorly fitted or top-dose-only effect, or another doubt; inactive = no such curve, though single readings can be large; an effect the other way counts as inactive or inconclusive.

SMILES	KB-3-1 cytotox	KB-V1 cytotox	HT1080 IDH1KD tx	HT1080NT lethal	TDP1 cell noCPT	DT40 TDP1 CPT
CCN1C(=O)CC(N2CCN(c3ccc(C(=O)c4ccncc4)cc3)CC2)C1=O (configuration not stated)	?	i	i	i	i	?
O=C(NCCCN1CCOCC1)/C(=C/c1ccc(-c2cccc([N+](=O)[O-])c2)o1)NC(=O)c1ccccc1	i	i	?	i	?	?
CCC(C)NC(=O)CCSc1nc(-c2ccc3c(c2)OCO3)cc(C(F)(F)F)n1 (configuration not stated)	i	i	nt	nt	?	?
COc1ccc(N2c3ccccc3CN(Cc3ccccc3)[C@@H](C)[C@H]2Cc2c(C)cccc2C)cc1	?	?	i	i	16.4µM	18.4µM
O=C(Nc1cccc(-c2cccc(F)c2)c1)C1CCN(C2CCC2)CC1	i	i	i	?	5.2µM	?
O=C1C(Cc2ccccc2)Nc2ncnc(N3CCc4ccccc4C3)c2N1Cc1ccc(Cl)cc1 (configuration not stated)	i	26µM	?	?	?	?
O=C(O)c1cc(N/N=C/C=C/c2ccccc2)ccc1Cl	i	i	i	i	i	i
CCCCOC(=O)c1[nH]c2c(c1C)C(=O)CC(c1cc(OC)c(OC)c(OC)c1)C2 (configuration not stated)	i	i	i	i	5.17µM	6.51µM
Cn1c(=O)c2sccc2n2c(CCCC(=O)N3CCCCC3)nnc12	i	i	i	i	i	i
Cc1cccc(Nc2nc3c(c(=O)n(C)c(=O)n3C)n2Cc2ccccc2)c1	i	?	i	i	i	i
O=C(Nc1cccc(S(=O)(=O)N2CCCCCC2)c1)c1ccc(Cl)nc1	i	i	i	i	14.6µM	18.4µM
COc1ccccc1NC(=O)Cn1c(=O)n(Cc2nc(-c3ccccc3)no2)c(=O)c2ccccc21	i	i	nt	nt	?	i
CCOc1ccccc1NC(=O)C(CC)Sc1nc2ccncc2[nH]1 (configuration not stated)	i	i	i	i	16.4µM	?
CCOC(=O)C1=C(C)NC(=O)NC1c1cn(-c2ccccc2)nc1-c1cccs1 (configuration not stated)	i	21µM	?	?	?	?
CC/C(=N\NC(=S)Nc1ccc(OC)cc1)c1ccc(OC(F)F)cc1	i	?	?	?	5.8µM	2.9µM
COc1ccc(NC(=O)Nc2ccc3c(c2)C(=O)N([C@H](C)CO)C[C@H](C)[C@H](CN(C)Cc2ccc(C(=O)O)cc2)OCCCC[C@@H](C)O3)cc1	i	i	i	i	i	i
O=C(CSc1cn(CCNC(=O)c2ccc3ccccc3c2)c2ccccc12)NCc1ccco1	?	?	?	i	?	16.4µM
COC(=O)c1ccc(NC(=O)CSc2nnc(C)n2-c2ccccc2)cc1	i	i	i	i	i	i
Cc1ccc(S(=O)(=O)N2CCCCC2C)cc1[N+](=O)[O-] (configuration not stated)	i	i	i	i	15µM	12µM
O=C(C1=NNCC1c1ccccc1)C1CO1 (configuration not stated)	i	i	i	i	i	?
O=C(/C=C/c1ccc(OC(F)F)cc1)Nc1cccc(S(=O)(=O)NC2=NCCCCC2)c1	i	?	i	i	?	?
Cc1ccccc1-c1n[nH]c(=S)n1/N=C/C=C/c1ccco1	i	i	i	i	18µM	?
N#Cc1c(NC(=O)/C=C/C(=O)O)sc2c1CCN(Cc1ccccc1)C2	i	i	i	i	?	i
COc1cc(N/C(N)=N/c2nc(C)cc(C)n2)cc(OC)c1	?	?	?	?	21µM	16µM
CNCCCCCCCCSc1nc(C(C)C)ccc1C(=O)c1cccs1	nt	nt	nt	nt	4.22µM	4.22µM
SMILES	KB-3-1 cytotox	KB-V1 cytotox	HT1080 IDH1KD tx	HT1080NT lethal	TDP1 cell noCPT	DT40 TDP1 CPT
CCCn1c(C)cc(/C=C(\C#N)C(=O)O)c1C	i	i	i	i	i	i
COc1ccc(Nc2ccc(S(=O)(=O)N3CCCCCC3)cc2[N+](=O)[O-])cc1	?	2.9µM	i	i	23µM	?
O=C(Oc1cccc2cccnc12)c1cccc(-n2cnnn2)c1	i	i	i	i	18µM	?
CC(CCC(=O)O)C1CCC2C3CC[C@H]4CC(O)CC[C@@]4(C)C3CC[C@@]12C (some centres not stated)	nt	nt	nt	nt	i	i
Cc1ccc(C(NC(=O)Cc2cccs2)C(=O)Nc2ccc(C(C)C)cc2)cc1 (configuration not stated)	i	i	nt	nt	?	16µM
Cc1c(/C=N/NC(=O)c2ccc(Br)o2)cnn1C	i	i	i	i	i	i
COc1ccc(NC(=O)CNC(=O)c2nn(-c3ccc(OC)c(Cl)c3)c(=O)c3ccccc23)c(OC)c1	i	?	i	i	16µM	?
Cc1ccc(C)n1-c1c(C(=O)NCCC(C)C)sc2ncccc12	i	i	nt	nt	18µM	16µM
COc1ccc(NC(=O)CSc2nc(C)cs2)c([N+](=O)[O-])c1	i	23.1µM	i	i	i	i
COc1ccc(C(=O)/C=C/c2ccc(O)cc2)c(O)c1C/C=C(\C)CCC=C(C)C	i	i	?	?	?	?
CCc1ccc(NC(=O)Cn2c(=O)n(CCc3ccccc3)c(=O)c3sc4ccccc4c32)cc1	i	i	nt	nt	?	?
O=C(NC1CCCc2ccccc21)C1CCN(S(=O)(=O)c2ccccc2F)CC1 (configuration not stated)	i	7.31µM	i	i	?	i
CCN1C(=NCc2ccco2)N[C@@H](c2cccc(F)c2)C(C(=O)OC)=C1C	i	i	i	i	i	i
Cc1cc(-c2nnc(CSc3nnc(NC(=O)c4ccc(C(C)(C)C)cc4)s3)o2)ccc1[N+](=O)[O-]	i	i	i	i	21µM	?
CN(C(=O)COC(=O)Cc1c(F)cccc1Cl)c1c(N)n(Cc2ccccc2)c(=O)[nH]c1=O	i	i	i	i	i	?
O=C(Cn1c(=O)n(CCc2c[nH]c3ccccc23)c(=O)c2cccnc21)Nc1ccccc1F	i	i	i	i	23.1µM	14.6µM

Assay outcomes: PubChem BioAssay, National Center for Advancing Translational Sciences (NCATS)
